Laboratory results published in article PMC7826789 (International Journal of Molecular Sciences, 2021).

How the values were obtained:
[1] = system: IKKE
[2] = system: IRR
[3] = system: JAK1
[4] = system: JAK3
[5] = system: JNK1
[6] = system: JNK2
[7] = system: JNK3
[8] = system: LATS1
[9] = system: LCK
[10] = system: LYN
[11] = system: LIMK2
[12] = system: LOK
[13] = system: MAP2K3

## CC(C)COC(=O)c1ccc2c(c1)/C(=C/Nc1ccc(S(N)(=O)=O)cc1)C(=O)N2 [GW416981X]
[1]
  Kinases covered: IKKE

## CNC(=O)c1c(F)cccc1Nc1nc(Nc2cc3c(cc2OC)CCN3C(=O)CN(C)C)nc2[nH]ccc12 [GSK1838705]
[2]
  Kinases covered: IRR

## CN(C)C(=O)/C(C#N)=C/c1ccc(-c2nc3cnc4[nH]ccc4c3n2C2CCCCC2)o1 [FM-381]
[3]
  Kinases covered: JAK1
[4]
  Kinases covered: JAK3

## C[C@@H]1CCN(C(=O)CO)C[C@@H]1N(C)c1ncnc2[nH]ccc12 [PFE-PKIS 34]
[4]
  Kinases covered: JAK3

## Cc1cc(NC(=O)c2cccc(NC(=O)/C=C/CN(C)C)c2)ccc1Nc1nccc(-c2cccnc2)n1 [JNK-IN-7]
[5]
  Kinases covered: JNK1
[6]
  Kinases covered: JNK2
[7]
  Kinases covered: JNK3

## O=C(O)/C=C/C(=O)O.OCCCNc1nccc(-c2c(-c3ccc(F)cc3)nn3cc(C(F)(F)F)ccc23)n1 [GW569293E]
[8]
  Kinases covered: LATS1

## COc1cc(-c2cncc(-c3cnn(C4CCNCC4)c3)c2)cc(OC)c1OC [K05908]
[9]
  Kinases covered: LCK

## COc1cc2ncnc(Nc3cccc(Cl)c3F)c2cc1O[C@H]1CC[C@H]([C@@H]2NCCNC2=O)CC1 [BI00133844]
[9]
  Kinases covered: LCK
[10]
  Kinases covered: LYN

## CCCCN(Cc1ccccc1)C(=O)c1ccc(S(=O)(=O)Nc2ccccc2)cc1 [TH257]
[11]
  Kinases covered: LIMK2

## COc1cc2ncnc(Nc3ccc(F)c(Cl)c3)c2cc1O[C@H]1CC[C@H](N)CC1 [BIBW3133BS]
[12]
  Kinases covered: LOK

## Nc1nccc(-c2c(-c3ccc(F)cc3)ncn2CCCN2CCOCC2)n1 [SB-216385]
[13]
  Kinases covered: MAP2K3
